KB-V1 cytotox: KB-V1 MDR subline cytotoxicity | Potency, µM (doses to about 46.1 µM), usual class: cytotoxic | actives 3.4% (n = 400,000) | AID 1347076 | KB-V1 MDR cells viability, CellTiter-Glo, 72 h; further: nearly all actives have a fitted effect of over 60% in size
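KB-V1 MDR subline cells in DMEM (phenol-red free, 10% FBS) exposed to compounds in qHTS concentration series for 72 h at 37 degrees C. Viability read by CellTiter-Glo luminescence; concentration-effect curves fitted after normalization and correction.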
KB-3-1 cytotox: kills parental KB-3-1 adenocarcinoma cells | actives 1.4% (n = 400,000) | KB-3-1 viability, CellTiter-Glo ATP luminescence, 72 h | Potency, µM (top dose mostly 46.1 µM), usual class: cytotoxic; further: nearly all actives have a fitted effect of over 60% in size
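Parental KB-3-1 viability, qHTS format: 72 h compound exposure, 37 °C; CellTiter-Glo; media-only wells and DMSO plates as controls; concentration-effect fits on corrected data.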
Gal4-VP16 FLuc: Gal4-VP16 reporter inhibition counter-screen | Potency, µM (series often up to 53.6 µM), hits mostly inhibitors | actives 3.5% (n = 310,000) | Drosophila S2 Gal4-VP16 UAS-luciferase, luminescence, 20 h;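 further: Gal4-VP16 expression switched on by copper sulfate through the metallothionein promoter; nearly all actives have a fitted effect of over 50% in size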
RORgamma inh: blocks mouse ROR gamma transcriptional activity; P51450; Drosophila S2 Gal4-RORgamma UAS-luciferase reporter, 20 h; Potency, µM (titrated, usually from 53.6 µM), hits mostly inhibitors; actives 5.4% (n = 310,000); AID 2551; further: nearly all actives have a fitted effect of over 60% in size
Target sequence (P51450 whole entry, looked up, the tested form may be a part): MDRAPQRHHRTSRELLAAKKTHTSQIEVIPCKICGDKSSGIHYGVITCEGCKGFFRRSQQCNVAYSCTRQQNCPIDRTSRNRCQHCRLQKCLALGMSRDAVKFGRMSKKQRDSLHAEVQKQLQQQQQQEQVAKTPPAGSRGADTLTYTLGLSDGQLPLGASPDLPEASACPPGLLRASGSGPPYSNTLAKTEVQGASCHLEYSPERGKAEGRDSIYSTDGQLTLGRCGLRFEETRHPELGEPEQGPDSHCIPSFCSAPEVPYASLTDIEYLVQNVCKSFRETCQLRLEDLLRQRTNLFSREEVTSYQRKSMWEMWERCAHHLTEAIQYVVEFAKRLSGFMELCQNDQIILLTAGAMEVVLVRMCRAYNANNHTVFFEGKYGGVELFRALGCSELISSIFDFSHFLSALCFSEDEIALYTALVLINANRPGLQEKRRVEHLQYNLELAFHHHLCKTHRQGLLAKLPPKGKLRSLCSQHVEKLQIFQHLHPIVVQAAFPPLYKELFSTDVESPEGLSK
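Schneider cells (Drosophila), stable Gal4 DBD–ROR gamma + UAS-luc; 1 hr cmpd preincubation; Cu2+ induction 700 uM final; 20 hr ambient; luminescence.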
SW480 rereplic: inducers of DNA re-replication in SW480 colon cancer cells; SW480 DNA re-replication, Hoechst DNA content imaging, 48 h; Potency, µM (series often up to 46.1 µM), most hits filed as activators; actives 1.8% (n = 340,000); further: nearly all actives have a fitted effect of over 55% in size
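Image-based read-out: total Hoechst fluorescence of nuclei (405 nm excitation, 500-530 nm emission), with hits raising the fraction of high-intensity nuclei. SW480 colon cells incubated 48 hr with compounds at 37 C.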
MCF10A rereplic: induces DNA re-replication in MCF 10a normal breast cells; MCF 10A DNA re-replication, Hoechst nuclear intensity, 48 h; Potency, µM (highest dose often 46.1 µM), most hits filed as activators; actives 2.9% (n = 350,000); AID 624296; further: nearly all actives have a fitted effect of over 50% in size
Large screens that a line does not name were inactive; ! = not confirmed by another sample. Hits are enriched below; roughly 10% of the tested compounds scored in any of these assays. The call rests on the fitted dose curve; in most records, active means well fitted curve in the direction sought with a large enough effect; inconclusive means small, poorly fitted or top-dose-only effect, or another doubt; inactive means no such curve, though single readings can be large; an effect the other way counts as inactive or inconclusive.

[O-]c1ccccc1-[n+]1c(-c2ccccc2)cc(-c2ccccc2)cc1-c1ccccc1	KB-3-1 cytotox 12µM, MCF10A rereplic inconclusive (no result: Gal4-VP16 FLuc, RORgamma inh)
Cc1ccc(C=C2C(Cl)=C(Cl)C(Cl)=C2Cl)cc1	KB-V1 cytotox inconclusive, KB-3-1 cytotox inconclusive, SW480 rereplic inconclusive, MCF10A rereplic inconclusive
O=c1[nH]c2ccccc2n1C1CCN(C(c2cccs2)c2nnnn2Cc2ccccc2)CC1 (stereo not drawn)	KB-V1 cytotox 14.6µM, KB-3-1 cytotox inconclusive (no result: Gal4-VP16 FLuc, RORgamma inh, SW480 rereplic, MCF10A rereplic)
CCOC(=O)C1(CCOc2ccccc2)CCN(C(C)CSC)CC1 (stereo not drawn)	none
CCOC(=O)C1(c2ccccc2)CCN(CC(=O)Nc2ccc(C)cc2)CC1	KB-V1 cytotox inconclusive, SW480 rereplic inconclusive
Cc1ccccc1-[n+]1c(-c2ccccc2)cc(-c2ccccc2)cc1-c1ccccc1	KB-3-1 cytotox 6.5µM, SW480 rereplic 2.3µM (no result: Gal4-VP16 FLuc, RORgamma inh)
CNC1C2CN3CCC(O2)C13 (stereo not drawn)	none (no result: KB-V1 cytotox, KB-3-1 cytotox, SW480 rereplic, MCF10A rereplic)
CC(C)CNC(=O)c1c(N)n(Cc2ccco2)c2nc3ccccc3nc12	KB-V1 cytotox 16µM, KB-3-1 cytotox inconclusive, Gal4-VP16 FLuc inconclusive, SW480 rereplic 21µM, MCF10A rereplic 6.5µM
CC(C)(C)c1ccc(O)cc1	none (no result: KB-V1 cytotox, KB-3-1 cytotox, Gal4-VP16 FLuc, RORgamma inh)
CC1(C)N(O)C(c2ccc(C(=O)O)cc2)=[N+]([O-])C1(C)C	none (no result: KB-V1 cytotox, KB-3-1 cytotox, SW480 rereplic, MCF10A rereplic)
C=CCN1C(=O)NC(=O)/C(=C/c2ccc(OC)c(COc3ccc(NC(C)=O)cc3)c2)C1=O	KB-V1 cytotox inconclusive, KB-3-1 cytotox inconclusive, SW480 rereplic 16µM, MCF10A rereplic inconclusive
CNC(=O)Oc1cccc(-c2cn3cc(Cl)ccc3n2)c1	Gal4-VP16 FLuc 5µM
C=C(C=O)C[C@@H]1C[C@H](O)C2OC3C[C@]4(C)OC5/C=C\CC6OC7C(CC=CCC6OC5CCCC4OC3CC2O1)OC1CC2OC3CC(=O)OC3C[C@@H](C)C[C@@]2(C)OC1C[C@@H]7C (stereo partly drawn)	KB-V1 cytotox 8.2µM, KB-3-1 cytotox 4.6µM, RORgamma inh inconclusive, MCF10A rereplic 0.73µM
CN(C)S(=O)(=O)c1ccc(C(=O)NNc2nc(-c3ccccc3)c3cc(Br)ccc3n2)cc1	KB-V1 cytotox inconclusive, Gal4-VP16 FLuc inconclusive, RORgamma inh 7.1µM
O=C1CC2OCC=C3CN4CCC56c7ccccc7N1C5C2C3CC46 (stereo not drawn)	none (no result: KB-V1 cytotox, KB-3-1 cytotox, SW480 rereplic, MCF10A rereplic)
O=Nc1ccc(Nc2ccccc2)cc1	Gal4-VP16 FLuc inconclusive (no result: KB-V1 cytotox, KB-3-1 cytotox, SW480 rereplic, MCF10A rereplic)
Cc1ccc(NC(=O)N(Cc2ccc3c(c2)OCO3)C2CCN(Cc3ccccc3)CC2)cc1Cl	KB-3-1 cytotox inconclusive (no result: Gal4-VP16 FLuc, RORgamma inh, SW480 rereplic, MCF10A rereplic)
COc1ccccc1CN1CCCC2(CCN(C(=O)Oc3ccccc3)CC2)C1	none (no result: KB-V1 cytotox, KB-3-1 cytotox, SW480 rereplic, MCF10A rereplic)
CSCCC(c1nnnn1C1CCCC1)N1CCC(n2c(=O)[nH]c3ccccc32)CC1 (stereo not drawn)	KB-V1 cytotox 23.1µM (no result: Gal4-VP16 FLuc, RORgamma inh, SW480 rereplic, MCF10A rereplic)
C[C@@H]1O[C@@H](O[C@@H]2C=C3CC[C@@H]4[C@@H](CC[C@]5(C)[C@H](c6ccc(=O)oc6)CC[C@@]45O)[C@@]3(C)CC2)[C@H](O)[C@H](O)[C@H]1O	KB-V1 cytotox 0.92µM, KB-3-1 cytotox 0.012µM (no result: Gal4-VP16 FLuc, RORgamma inh, SW480 rereplic, MCF10A rereplic)
CNC(=O)Oc1ccc(-c2cn3cc(C)ccc3n2)cc1	KB-V1 cytotox 18µM, Gal4-VP16 FLuc 4µM, RORgamma inh 2µM, SW480 rereplic inconclusive
CCCN1C[C@H](C)N([C@H](c2ccc(C(=O)N(CC)CC)cc2)c2cccc(OC)c2)C[C@H]1C	none (no result: KB-V1 cytotox, KB-3-1 cytotox, SW480 rereplic, MCF10A rereplic)
CCOC(=O)[C@]12Cc3cc4c(cc3[C@H]1N(Cc1ccccc1)C(=O)c1ccccc12)OCO4	KB-V1 cytotox inconclusive, KB-3-1 cytotox inconclusive (no result: Gal4-VP16 FLuc, RORgamma inh)
COc1cccc(/C=N/NC(=O)c2c(C)nc3ccc(Br)cn23)c1	Gal4-VP16 FLuc inconclusive, RORgamma inh 14µM, SW480 rereplic inconclusive
CCCC1COC(Cn2cncn2)(c2ccc(Cl)cc2Cl)O1 (stereo not drawn)	Gal4-VP16 FLuc 17.8µM!, RORgamma inh inconclusive
Cc1ccc2c(c1)C1(CCN(CCc3nc(-c4ccccc4)oc3C)CC1)OC(=O)N2	none (no result: KB-V1 cytotox, KB-3-1 cytotox, SW480 rereplic, MCF10A rereplic)
CCCCC/C=C\C/C=C\C/C=C\C/C=C\CCCC(=O)N(Cc1ccc(O)c(Cl)c1)Cc1ccc(O)c(Cl)c1	none (no result: KB-V1 cytotox, KB-3-1 cytotox, SW480 rereplic, MCF10A rereplic)
CC(C)OC(=O)c1c(N)n(Cc2ccco2)c2nc3ccccc3nc12	none
CSCCC(c1nnnn1Cc1ccccc1)N1CCC2(CC1)C(=O)NCN2c1ccccc1 (stereo not drawn)	KB-V1 cytotox 14.6µM (no result: Gal4-VP16 FLuc, RORgamma inh, SW480 rereplic, MCF10A rereplic)
O=C1NC(=O)C(=Cc2cn(CCOc3ccc4c(c3)OCO4)c3ccccc23)C(=O)N1	KB-V1 cytotox inconclusive, KB-3-1 cytotox 21µM, SW480 rereplic inconclusive, MCF10A rereplic inconclusive
Cc1cc(S(=O)(=O)NC(C)C)ccc1OCC(=O)N1CCN(Cc2ccc3c(c2)OCO3)CC1	KB-V1 cytotox 2.6µM, KB-3-1 cytotox 16µM, Gal4-VP16 FLuc 7.9µM
CNc1ccc(C(=O)CC(O)CCC(C)C2OC(=O)CC(O)CC(=O)CC(O)CC(O)CC(O)CC(O)CC3(O)CC(O)C(C(=O)OC)C(CC(O[C@@H]4OC(C)C(O)C(N)C4O)/C=C/C=C/C=C/C=C/C=C/C=C/C=C/C2C)O3)cc1 (stereo partly drawn)	none (no result: KB-V1 cytotox, KB-3-1 cytotox)
CSCCC(c1nnnn1Cc1ccccc1)N1CCC(n2c(=O)[nH]c3ccccc32)CC1 (stereo not drawn)	KB-V1 cytotox 10.3µM (no result: Gal4-VP16 FLuc, RORgamma inh, SW480 rereplic, MCF10A rereplic)
Cc1ccc(S(=O)(=O)N2CCCCC2)cc1NC(=O)CSc1ncnc2ccccc12	KB-V1 cytotox 16µM, RORgamma inh inconclusive, SW480 rereplic inconclusive, MCF10A rereplic inconclusive
COC(=O)C1=C(C(=O)OC)SC2(S1)C(C(=O)OC)=C(C(=O)OC)Sc1c2ssc1=O	KB-V1 cytotox inconclusive, KB-3-1 cytotox inconclusive, SW480 rereplic 1µM, MCF10A rereplic inconclusive (no result: Gal4-VP16 FLuc, RORgamma inh)

Screening data (PubChem)
